Reference: PubChem BioAssay (NCATS)
Records with an inconclusive call do not appear. Unmarked numbers belong to inactive results. The source made the active and inactive calls. Calls come from the whole dose curve.

Target: Estrogen receptor (Homo sapiens) (UniProt P03372)
Experiment: qHTS assay for small molecule agonists of estrogen receptor alpha signaling (AID 588514); note: nearly all actives have a fitted effect of over 70% in size
Conditions: ER-alpha-UAS-bla HEK293, beta-lactamase ratio, 18 h; series mostly up to 76.8 µM; activation: at the top concentration
Source text: NIH Chemical Genomics Center [NCGC]
U.S. Environmental Protection Agency [EPA]
National Institutes of Environmental Health Sciences [NIEHS]
National Toxicology Program [NTP]
Estrogen receptor alpha (ER-alpha) is an important member of nuclear hormone receptors. ER-alpha plays important role in breast cancer as well as in other women's health issues. The majority of breast cancers is estrogen receptor (ER) positive and depends on estrogen for growth. There is also growing concern for some of environmental chemicals which may contribute the increasing the incidence of breast cancer. Therefore, it is important to understand the effect of environmental chemicals in ER-alpha signaling pathway.
NCGC Assay Protocol Summary
Using a beta-lactamase reporter-gene under control of the ER response element, a cell-based assay [ER-alpha-UAS-bla GripTiteTM cell-Based Assay from Invitrogen] was used to measure ER-alpha signaling pathway in agonist mode. ER-alpha-UAS-bla-GripTite HEK 293 cells were used with assay medium containing 2% charcoal/dextran treated FBS, 0.1 mM NEAA and 1 mM sodium pyruvate. Cells were cultured in this assay medium overnight in the flasks before the assay. The assay was performed in clear bottom black Greiner 1536-well plates. 17-beta-estradiol was used as a positive control in the screen. Library compounds were measured for their ability to either stimulate the reporter gene activity. Compounds were screened in a titration series in 1536-well format. […] Data was normalized relative to 17-beta-estradiol control (20 nM, 100%), and DMSO only wells (basal, 0%). Concentration-response titration points for each compound were fitted to the Hill equation yielding concentrations of half-maximal stimulation (EC50) and maximal response (efficacy) values.
qHTS protocol for ER-alpha beta-lactamase assay in agonist mode
[Step] [Parameter] [Value] [Description]
1. Reagent; 6 uL; 5000 cells/well
2. Incubation; 37 C for 4 hrs
4. Controls (17-beta-estradiol); 23 nL
- Dose response, start 1uM, 1:3 dilutions with duplicates
- Two columns with 20 and 0.5 nM (final) concentration.
5. Incubation; 37 C for 18 hrs
6. Detection reagent; 1 uL of CCF4-dye
7. Incubation; RT for 2 hrs
8. Detection; Fluorescence; Envision plate reader or Acumen plate reader

Estrogen receptor (Homo sapiens), sequence (P03372 whole entry, looked up): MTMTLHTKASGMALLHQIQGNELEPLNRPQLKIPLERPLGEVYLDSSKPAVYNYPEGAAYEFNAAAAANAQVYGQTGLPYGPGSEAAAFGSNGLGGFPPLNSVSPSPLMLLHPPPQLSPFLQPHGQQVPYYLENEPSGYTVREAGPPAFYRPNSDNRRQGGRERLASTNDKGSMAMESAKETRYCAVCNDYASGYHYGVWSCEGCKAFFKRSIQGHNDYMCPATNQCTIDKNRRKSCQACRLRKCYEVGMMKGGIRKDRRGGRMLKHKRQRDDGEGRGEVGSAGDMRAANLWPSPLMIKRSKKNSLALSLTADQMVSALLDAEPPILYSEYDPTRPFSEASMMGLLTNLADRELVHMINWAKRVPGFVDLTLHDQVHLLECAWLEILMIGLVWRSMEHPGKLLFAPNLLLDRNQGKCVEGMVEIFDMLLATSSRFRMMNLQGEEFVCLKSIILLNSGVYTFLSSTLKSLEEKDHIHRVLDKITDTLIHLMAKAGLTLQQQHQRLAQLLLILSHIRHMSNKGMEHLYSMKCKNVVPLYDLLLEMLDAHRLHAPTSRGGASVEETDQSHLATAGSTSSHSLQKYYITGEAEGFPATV

Row | SMILES | Potency | activation
1 | C[C@@H]1Cc2c(Cl)cc(C(=O)N[C@@H](Cc3ccccc3)C(=O)O)c(O)c2C(=O)O1 | 44.7 µM (active) | –
2 | Oc1c(Cl)c(Cl)c(Cl)c(Cl)c1Cl | – | -2.96%
3 | CC(C)OC(=O)Nc1ccccc1 | – | -5.53%
4 | C[C@H]1O[C@H](OC2[C@@H](O)[C@@H](O)C(O)[C@H](O)[C@H]2O)[C@@H](N)C[C@@H]1N=C(N)C(=O)O (stereo partly specified) | – | 15.8%
5 | CC(C)(c1ccc(OCC2CO2)cc1)c1ccc(OCC2CO2)cc1 (stereo unspecified) | inactive | –
6 | CCOC(=O)c1ccccc1N | – | -0.351%
7 | CC(C)COC(=O)c1ccccc1C(=O)OCC(C)C | – | 5.05%
8 | O=C1c2cccc(O)c2C(=O)c2c(O)cc(CO)cc21 | 20 µM (active) | –
9 | COC(=O)c1ccccc1C(=O)OC | inactive | –
10 | Cc1ccccc1O | inactive | –
11 | CCOP(=S)(OCC)SCSCC | – | -1.56%
